According to PubChem BioAssay (NCI):
The panel holds about 79,000 compounds, 15% with a hit somewhere; the sample as a whole holds those more often. Activity calls are given as the source filed them. No stated cut-off is given here; in the data, active means growth inhibition above about 70%; inactive means the rest.

Legend:
[1] = NCI Yeast Anticancer Drug Screen. Data for the rad50 strain (AID 155);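 further: 0% = growth of vehicle-only cultures of the same strain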; details: S. cerevisiae rad50 strain growth inhibition; at 50.0 µM; active compounds read high
Summary of the method: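 DNA repair mutant yeast, compound exposure, growth read-out; inhibition is taken relative to vehicle.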

[2] = NCI Yeast Anticancer Drug Screen. Data for the mec2-1 strain (AID 157); details: S. cerevisiae mec2-1 strain, at 50.0 µM, active compounds read high
Summary of the method: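 mec2-1 yeast strain, carrying an alteration in DNA damage repair or cell cycle control, was exposed to compounds; growth inhibition was measured relative to vehicle-treated controls.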

[3] = NCI Yeast Anticancer Drug Screen. Data for the sgs1 mgt1 strain (AID 161);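 further: 0% = growth of cultures given vehicle only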; details: S. cerevisiae sgs1 mgt1 strain, at 50.0 µM, active compounds read high
Summary of the method: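 Percent growth inhibition was derived by comparing compound-exposed mutant yeast with vehicle-exposed cultures. The strain carries alterations in DNA damage repair.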

[4] = NCI Yeast Anticancer Drug Screen. Data for the cln2 rad14 strain (AID 165);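 further: 0% = growth equal to vehicle treated cultures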; details: S. cerevisiae cln2 rad14 strain, at 50.0 µM, active compounds read high
Summary of the method: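 Yeast carrying cln2 and rad14 alterations (cell cycle control and DNA damage repair) were exposed to compounds. Growth inhibition was measured against vehicle-treated controls.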

[5] = NCI Yeast Anticancer Drug Screen. Data for the bub3 strain (AID 167); details: S. cerevisiae bub3 mutant strain, at 50.0 µM, active compounds read high
Summary of the method: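 In this screen, a yeast mutant lacking normal mitotic checkpoint function is challenged with compound. Relative growth versus vehicle gives the inhibition value.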

[6] = NCI Yeast Anticancer Drug Screen. Data for the mlh1 rad18 strain (AID 175); details: S. cerevisiae mlh1 rad18 strain growth inhibition; at 50.0 µM; active compounds read high
Summary of the method: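 Growth inhibition of the yeast strain was measured after compound exposure and expressed relative to vehicle-treated controls. The strain carries defined defects in DNA damage repair.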

Structure (SMILES) | growth inhibition [1] | growth inhibition [2] | growth inhibition [3] | growth inhibition [4] | growth inhibition [5] | growth inhibition [6]
CC(=O)N(C)CCCCCCN(C)C(C)=O | 8.95% (inactive) | 8.05% (inactive) | 10.7% (inactive) | 3.05% (inactive) | 7.2% (inactive) | 9.35% (inactive)
COC(=O)c1[nH]c(=O)[nH]c(=S)c1N | 7.75% (inactive) | 21% (inactive) | -10.6% (inactive) | -20.6% (inactive) | -17.8% (inactive) | -15.8% (inactive)
COc1ccc(C(CCl)(CCl)c2ccc(OC)cc2)cc1 | 11.8% (inactive) | -40% (inactive) | 4.35% (inactive) | 15.3% (inactive) | 31.6% (inactive) | -9.9% (inactive)
COc1cc2c(cc1OC)[C@H](C)N1CCc3cc(OC)c(OC)cc3[C@@H]1C2 | 2.1% (inactive) | -29.6% (inactive) | 6.65% (inactive) | 14.3% (inactive) | 9.45% (inactive) | -37% (inactive)
N/C(=N/O)c1cn(C2OC(CO)C(O)C2O)c2ncnc(NO)c12 (centres undefined) | 9.65% (inactive) | -20.6% (inactive) | -0.2% (inactive) | -1.15% (inactive) | -16.1% (inactive) | 4.1% (inactive)
Cc1nnc2n1N=C(c1ccc(O)c(O)c1O)CS2 | 2.9% (inactive) | -3.15% (inactive) | -4.7% (inactive) | 7.4% (inactive) | 1.75% (inactive) | -6.1% (inactive)
CC1CN(N)C(=O)O1 (centres undefined) | -3.9% (inactive) | -18.4% (inactive) | -19% (inactive) | 2.9% (inactive) | 2.6% (inactive) | -21.9% (inactive)
O=c1[nH]c(-c2cccnc2)nnc1-c1ccc(Cl)cc1 | 17.1% (inactive) | 2.4% (inactive) | 10.4% (inactive) | 28.4% (inactive) | 27.9% (inactive) | 4.2% (inactive)
CN=C(NC)c1ccc(Cl)c(Cl)c1 | 8.1% (inactive) | -5.4% (inactive) | -0.9% (inactive) | -31.2% (inactive) | 10.9% (inactive) | 11.8% (inactive)
CC(=O)CC(C)=NCCN=C(C)CC(C)=O.[Cu] | 86.2% (active) | 64.2% (inactive) | 75.7% (active) | 84.4% (active) | 71.8% (active) | 82% (active)
Cc1cc(C)c(Br)c(C)c1 | 1.55% (inactive) | 0.45% (inactive) | -2% (inactive) | -20.2% (inactive) | -4.95% (inactive) | -12.7% (inactive)
CC(CC(C(=O)N(C)C)(c1ccccc1)c1ccccc1)[N+](C)(C)[O-] (centres undefined) | 5.5% (inactive) | 17.4% (inactive) | 0.1% (inactive) | 11.9% (inactive) | 13.3% (inactive) | 3.8% (inactive)
CONS(=O)c1ccc(Cl)cc1 (centres undefined) | 10.8% (inactive) | 28.2% (inactive) | 6.35% (inactive) | -27.2% (inactive) | 4.95% (inactive) | 11% (inactive)
CCOC(=O)C12CC(COc3ccc([N+](=O)[O-])cc3)ON1OC(COc1ccc([N+](=O)[O-])cc1)C2 (centres undefined) | 23.9% (inactive) | 7.8% (inactive) | 17.2% (inactive) | 2.4% (inactive) | -3.85% (inactive) | 28.1% (inactive)
COc1ccc(C2(C=O)NC(=O)NC2=O)cc1 (centres undefined) | -2.25% (inactive) | -22.9% (inactive) | -13.5% (inactive) | 36% (inactive) | -2.6% (inactive) | 9% (inactive)
CC(C)(C)N1CCC(=O)C1=O | 23.8% (inactive) | 22.9% (inactive) | 1.85% (inactive) | 7.85% (inactive) | 5.85% (inactive) | 17.8% (inactive)
Cc1cccc2c(C=O)c[nH]c12 | 8.9% (inactive) | -3.1% (inactive) | -13.4% (inactive) | -9.55% (inactive) | 4.95% (inactive) | 14.2% (inactive)
O=S(=O)(c1cccc(C(F)(F)F)c1)N(CCCCN(S(=O)(=O)c1cccc(C(F)(F)F)c1)S(=O)(=O)c1cccc(C(F)(F)F)c1)S(=O)(=O)c1cccc(C(F)(F)F)c1 | -13.8% (inactive) | -11.6% (inactive) | -20.7% (inactive) | -20.2% (inactive) | -19.2% (inactive) | -6.6% (inactive)
CC(=O)OC(Cc1ccc2ccccc2n1)(C(F)(F)F)C(F)(F)F | -17.6% (inactive) | -16.1% (inactive) | -8.05% (inactive) | 6.2% (inactive) | 5.5% (inactive) | -24.5% (inactive)
COc1cccc(-c2cc(=O)c3cc(OC)ccc3[nH]2)c1 | -19.8% (inactive) | -1.6% (inactive) | -14% (inactive) | 6.15% (inactive) | 13.2% (inactive) | -13.3% (inactive)

Structure (SMILES) | growth inhibition [1] | growth inhibition [2] | growth inhibition [3] | growth inhibition [4] | growth inhibition [5] | growth inhibition [6]
Cc1ccc(C)c(NC(=O)c2ccc([N+](=O)[O-])cc2)c1 | -4.55% (inactive) | 17.4% (inactive) | 10% (inactive) | -11.8% (inactive) | 16.4% (inactive) | 23.6% (inactive)
CC(=O)NC1c2ccccc2CCC1OC(C)=O (centres undefined) | -16.4% (inactive) | -8.05% (inactive) | 22.9% (inactive) | -1.8% (inactive) | -8.55% (inactive) | -34.8% (inactive)
N#CCCC1C(=O)CCCC1=O | 0.2% (inactive) | 9.2% (inactive) | -0.85% (inactive) | -13.6% (inactive) | 6.9% (inactive) | 12.9% (inactive)
Cc1cc(C)c(C(=O)Oc2ccc(C)c(CC(Cl)(Cl)Cl)c2)c(C)c1 | 32.8% (inactive) | 9% (inactive) | 4.85% (inactive) | 19.1% (inactive) | -0.2% (inactive) | 14.4% (inactive)
COc1ccc2[nH]cc(C(=O)C(=O)NC34CC5CC(CC(C5)C3)C4)c2c1 | 12.7% (inactive) | 6% (inactive) | -5.2% (inactive) | -1.7% (inactive) | 16.2% (inactive) | -22.5% (inactive)
O=C1S/C(=C2\C(=O)N(CN3CCCCC3)c3ccc(Br)cc32)C(=O)N1CN1CCCCC1 | 37.4% (inactive) | -2.9% (inactive) | 9.35% (inactive) | -2.05% (inactive) | -1.6% (inactive) | 22.2% (inactive)
Cc1ccc(NC(=O)OC/C=C/c2ccccc2)cc1NC(=O)OC/C=C/c1ccccc1 | 17.9% (inactive) | 3.05% (inactive) | 9.05% (inactive) | 6.35% (inactive) | -8.35% (inactive) | 24.1% (inactive)
CC1OCC2OC(C)OC(C(C3C(=O)CC(C)(C)CC3=O)C3C(=O)CC(C)(C)CC3=O)C2O1 (centres undefined) | 17.4% (inactive) | 6.3% (inactive) | 19.2% (inactive) | -8.3% (inactive) | 26.2% (inactive) | 22.8% (inactive)
COc1ccc(S(=O)(=O)N/N=C\c2cc(I)cc(I)c2O)cc1 | 27.9% (inactive) | 7.9% (inactive) | 25.2% (inactive) | 14.6% (inactive) | -1.8% (inactive) | 5.1% (inactive)
C[N+](=C\c1ccccc1O)/N=C\c1ccccc1O | 7.15% (inactive) | 2.05% (inactive) | 6.75% (inactive) | -35.6% (inactive) | 8.2% (inactive) | -1.5% (inactive)
CCCCOC(=O)CCCCCCC/C=C/C1C=CC(CCCC)C(C#N)C1C#N (centres undefined) | 1% (inactive) | -5.95% (inactive) | -25.1% (inactive) | -6.05% (inactive) | -4.3% (inactive) | -13.3% (inactive)
CCC(C(N)=O)C(C)(C)C (centres undefined) | -0.15% (inactive) | -12.2% (inactive) | -4.7% (inactive) | 7.3% (inactive) | 12.3% (inactive) | -1.2% (inactive)
CC(=O)OCCS(=O)Cc1ccccc1 (centres undefined) | -36.9% (inactive) | -16.5% (inactive) | -9.05% (inactive) | -41.4% (inactive) | 3.6% (inactive) | 3.15% (inactive)
N#Cc1ccccc1OCCCCOc1ccccc1C#N | 8.7% (inactive) | 14% (inactive) | 15.2% (inactive) | 14.2% (inactive) | 18.7% (inactive) | 16.1% (inactive)
Oc1ccc(O)c(-n2cccn2)c1-n1cccn1 | -0.85% (inactive) | -4.55% (inactive) | -1.6% (inactive) | 6.3% (inactive) | 0% (inactive) | -2.75% (inactive)
Cc1cc(Nc2ccc(S(=O)(=O)O)c3cc(S(=O)(=O)O)cc(S(=O)(=O)O)c23)c2ccccc2n1 | -14.1% (inactive) | 4.3% (inactive) | 3.2% (inactive) | -10.9% (inactive) | 6% (inactive) | 8.7% (inactive)
COc1ccc(/C(Cl)=C(\C=O)c2ccc(OC)c(OC)c2)cc1OC | 21.9% (inactive) | 4.5% (inactive) | -0.3% (inactive) | -17.1% (inactive) | -3% (inactive) | -13.1% (inactive)
NN1CCOC1=O | 1.4% (inactive) | -35.9% (inactive) | 11.7% (inactive) | -2.9% (inactive) | -14.1% (inactive) | -1.7% (inactive)
CC(=O)Nc1ccc(S(=O)(=O)Nc2c(N)[nH]c(=S)[nH]c2=O)cc1 | 14% (inactive) | 3.9% (inactive) | 1.25% (inactive) | -3.75% (inactive) | 9.5% (inactive) | 9.45% (inactive)
